Test in all cases: NCI-60 one-dose screen, 48 h (100 = growth as untreated, 0 = no growth, -100 = all killed)
What all share (conditions): 10 µM unless noted

The test system of assay [1] is HCT-15 colon.
In assay [2] the test system is HT29 colon.
Assay [3] has as its system SNB-75 CNS.
Assay [4] relates to SNB-19 CNS.
Assay [5] deals with U251 CNS.
Assay [6] deals with PC-3 prostate.
For assay [7], the system named is SK-MEL-5 melanoma.
For assay [8], the system named is UACC-62 melanoma.
Assay [9] relates to LOX IMVI melanoma.
For assay [10], the system named is SK-MEL-28 melanoma.

Compounds without any hit were thinned out: in the full panel of roughly 83,000, 20% have a hit.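 Activity criterion: percent growth below 10, measured after cells in 96-well plates were exposed to a single compound concentration for 48 hours.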 Values without a mark were called inactive. Calls of active or inactive are those of the source.

Turning to `C/C(=C(\c1ccc(OCCN2CCCCCC2)cc1)c1ccc(OC(=O)Cc2ccccc2)cc1)c1ccc(Cl)cc1`, the growth is -15.5% (active) in assay [1]; -8.13% (active) in [2]; 39.7% in [3]; 63.1% in assay [4]; 8.22% (active) in assay [5]; 41.9% in assay [6]. Further, the growth was 40.1% in assay [7], -5.48% (active) in assay [8], -94.5% (active) in [9] and -27.3% (active) in [10].
`CCC/C(=N\NC(N)=O)C(OC)OC`: the growth was 105% in [1]; 97.8% in assay [2]; 67.9% in [3]; 102% in [4]; 92.3% in assay [5]; 97% in assay [6]. In addition, the growth is 100% in [7], 100% in assay [8], 84.4% in assay [9] and 96.4% in assay [10].
As for `O=C(/C=C/C12c3ccccc3C(c3ccccc31)C1C(=O)NC(=O)C12)c1ccccn1` (stereo not given), the growth in assay [1] was -1.54% (active); in assay [2] it was 0.981% (active); in [3] it was 26.5%; in assay [4] it was 1.14% (active); in assay [5] it was -28.9% (active); in [6], 16.3%. For the same compound, the growth was 3.65% (active) in assay [7], -48.4% (active) in assay [8], -60.5% (active) in [9] and -33.2% (active) in assay [10].
As for `COc1ccc(C/C(C)=C(\c2ccc(O)cc2)c2ccc(OCCN3CCCC3)cc2)cc1`, the growth in assay [1] was 102%; in [2], 88.4%; in assay [3] it was 94.2%; in assay [4] it was 103%; in assay [5] it was 106%; in assay [6] it was 96.8%. For the same compound, the growth was 111% in assay [7], 102% in assay [8], 98.3% in [9] and 97% in assay [10].
As for `O=C1c2cc3c(cc2-c2c1c1ccc(Cl)cc1c(=O)n2C[C@H](O)CO)OCO3`, the growth in assay [1] was 4.59% (active); in assay [2] it was 0.971% (active); in [3], -9.59% (active); in assay [4] it was 14.1%; in assay [5] it was 0.379% (active); in assay [6] it was 6.95% (active). Also, the growth was -96.6% (active) in [7], -62% (active) in [8], -31.9% (active) in assay [9] and -6.11% (active) in [10].
Take `Cc1c2cc[nH]c(=O)c2c(C)c2c1[nH]c1ccc(OC(=O)c3ccccc3)cc12`: the growth is 27.9% in assay [1]; 34.1% in assay [2]; 39.9% in assay [3]; 45% in assay [4]; 29.2% in [5]; 35.9% in [6]. Also, the growth was -26.9% (active) in [7], 28.5% in assay [8], 13.7% in [9] and 25.2% in assay [10].
In the case of `COc1ccc(-c2cc(-c3cc(OC)c(OC)c(OC)c3)c(C#N)c(=O)n2CCCCCC(=O)NO)cc1`, the growth in [1] was 71.7%; in assay [2] it was 101%; in assay [3], 70.1%; in assay [4], 89.8%; in assay [5] it was 81.9%; in assay [6], 89.4%. The growth in [7] was 91.4%; in assay [8] it was 93.3%; in assay [9], 78.7%; in [10], 109%.
As to `O=C(CN1CCN(c2cc3c(cc2F)c(=O)c(C(=O)O)cn3C2CC2)CC1)N/N=C/c1ccncc1`, the growth in assay [1] was 97.5%; in assay [2], 97.8%; in [3], 89.1%; in [4], 92.8%; in assay [5], 98.8%; in assay [6] it was 91.7%. Further, the growth was 96.9% in assay [7], 95.7% in assay [8], 99.8% in assay [9] and 106% in assay [10].
For the compound `C=CC1(C)C(O[Si](C)(C)C(C)(C)C)CC2C3OC(=O)NC31c1cccc3c1[C@H](C(=O)N3C)C2(C)C` (stereo not given in full), the growth in assay [1] is 32.2%; in assay [2], 57.2%; in [3] it was 74.4%; in [4] it was 78.7%; in assay [5] it was 67%; in [6], 10.6%. Further, the growth is 25.9% in assay [7], 29.4% in assay [8], 63% in assay [9] and 63.7% in assay [10].
Take `COc1ccc2cc(Cn3cc[n+](Cc4ccc5ccccc5c4)c3)ccc2c1`: the growth is 95.7% in assay [1]; -33.5% (active) in assay [2]; 18.9% in [3]; 31.6% in assay [4]; 16.1% in assay [5]; 19% in assay [6]. In addition, the growth in assay [7] is -24% (active); in assay [8], 15.2%; in assay [9], 28.4%; in [10], 11.7%.
With `C=CC(C)(O)CC/C=C(\CO)C(=O)OC1C(C)OC(O[C@](C)(C=C)CC/C=C(\CO)C(=O)O[C@H]2C[C@@]3(C(=O)OC4OC(CO)C(O)C(O)C4OC4OC(C)C(OC5OC(CO)C(O)C5O)C(OC5OC(CO)C(O)C(O)C5O)C4O)C(CC2(C)C)C2=CCC4[C@@]5(C)CC[C@H](OC6OC(COC7OC(C)C(O)C(O)C7OC7OCC(O)C(O)C7O)C(O)C(O)C6NC(C)=O)C(C)(C)C5CC[C@@]4(C)[C@]2(C)C[C@H]3O)C(O)C1O` (stereo not given in full), the growth was 66.3% in [1]; 21.5% in [2]; -34.9% (active) in assay [3]; -54.1% (active) in assay [4]; -84.5% (active) in assay [5]; -68.9% (active) in [6]. For the same compound, the growth in [7] is 74.6%; in [8], -11% (active); in [9], -36.7% (active); in assay [10] it was -90.3% (active).
For `COc1cc(/C=C/c2cc(/C=C/c3ccc(O)c(OC)c3)n(C(=O)Nc3ccc(F)cc3)n2)ccc1O`, the growth is 10.6% in assay [1]; -41.8% (active) in assay [2]; 26.9% in [3]; 20.2% in [4]; 13.4% in [5]; 9.01% (active) in assay [6]. The growth in assay [7] is -8.36% (active); in [8], 2.01% (active); in assay [9], 4% (active); in assay [10] it was 16.7%.
On to `Cc1cccc(N2CCN(C(=S)c3ccc4c(c3)OCO4)CC2)c1`, for which the growth in assay [1] is 12.5%; in assay [2], 6.38% (active); in [3], -21.4% (active); in [4] it was 47.1%; in assay [5] it was 20.7%; in [6], 19.5%. Also, the growth in [7] was 6.14% (active); in assay [8], 29.1%; in assay [9] it was 32.8%; in assay [10], 54%.
Consider `NNC(=S)N/N=C/c1ccccn1`, for which the growth is 26.7% in assay [1]; 36% in assay [2]; 59.6% in [3]; 48.3% in [4]; 28.4% in assay [5]; 32.9% in assay [6]. Further, the growth in [7] is 30.2%; in assay [8], 20.7%; in [9], 13.2%; in [10], 56.3%.

The values above are taken from PubChem BioAssay (NCI).
